Source: PubChem BioAssay (The Scripps Research Institute Molecular Screening Center)
An excerpt weighted towards active compounds, which were near 2.8% of everything screened.
HTRA1 inh: HTRA1 serine protease inhibitors, primary screen, biochemical, fluorescence polarization, HTS. Q92743. recombinant HTRA1, FP-rhodamine activity-based probe. inhibition, % at 5.96 µM. actives 0.5% (n = 340,000). AID 504803, 2011; in the data active = inhibition above about 36%;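 also: 0% = enzyme with DMSO and 100% = wells lacking enzyme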
DAGLB inh: DAGLB lipase inhibitors, primary screen, biochemical, fluorescence, HTS; Diacylglycerol lipase-beta (Homo sapiens), Q8NCG7; HEK293T DAGLB membrane lysate, EnzChek fluorogenic substrate; inhibition, % at 5.17 µM; actives 0.059% (n = 340,000); AID 504411, 2011; in the data active = inhibition above about 34%;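 also: 0% = enzyme with vehicle and 100% = wells lacking enzyme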
Target sequence (Q8NCG7 whole entry, looked up): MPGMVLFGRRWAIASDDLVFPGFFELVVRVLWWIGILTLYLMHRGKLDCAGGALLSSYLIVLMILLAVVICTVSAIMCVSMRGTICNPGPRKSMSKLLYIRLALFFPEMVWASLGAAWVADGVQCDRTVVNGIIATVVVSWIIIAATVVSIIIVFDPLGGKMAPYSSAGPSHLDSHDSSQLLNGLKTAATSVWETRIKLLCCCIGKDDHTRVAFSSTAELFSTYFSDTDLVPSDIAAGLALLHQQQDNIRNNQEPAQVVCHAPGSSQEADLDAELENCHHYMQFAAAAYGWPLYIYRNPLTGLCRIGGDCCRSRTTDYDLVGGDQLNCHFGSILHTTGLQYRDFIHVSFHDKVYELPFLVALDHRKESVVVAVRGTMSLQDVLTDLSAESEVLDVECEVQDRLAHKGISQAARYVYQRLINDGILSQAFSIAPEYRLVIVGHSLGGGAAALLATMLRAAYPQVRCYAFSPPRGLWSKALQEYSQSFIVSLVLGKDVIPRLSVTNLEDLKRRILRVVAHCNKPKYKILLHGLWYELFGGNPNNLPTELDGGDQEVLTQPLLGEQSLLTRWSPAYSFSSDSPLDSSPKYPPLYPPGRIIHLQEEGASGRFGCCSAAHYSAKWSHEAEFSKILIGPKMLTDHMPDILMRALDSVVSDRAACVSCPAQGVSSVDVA
PAFAH1B2 inh: PAFAH1B2 enzyme inhibitors, primary screen, biochemical, fluorescence polarization, human; AID 492953, 2010; actives 1.2% (n = 340,000); recombinant PAFAH1B2, FP-rhodamine activity probe; Platelet-activating factor acetylhydrolase IB subunit alpha2 (Homo sapiens), P68402; inhibition, % at 3.39 µM;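 active = inhibition above the mean of all tested compounds plus 3 SD, cut at about 24% in these data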;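 also: 0% = enzyme with DMSO and 100% = wells lacking PAFAH1B2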
PAFAH1B3 FP inh: PAFAH1B3 enzyme inhibitors, primary screen, biochemical, fluorescence polarization, human | Platelet-activating factor acetylhydrolase IB subunit alpha1 (Homo sapiens), Q15102 | recombinant PAFAH1B3, FP-rhodamine probe | inhibition, % at 3.39 µM | actives 0.28% (n = 340,000) | AID 492972, 2010;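 active = inhibition above the screen-wide average of all tested compounds plus 3 SD, cut at about 25% in these data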;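 also: 0% = enzyme with DMSO only and 100% = wells lacking PAFAH1B3 protein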
PAFAH2 inh: PAFAH2 enzyme inhibitors, primary screen, biochemical, fluorescence polarization, human. Platelet-activating factor acetylhydrolase 2, cytoplasmic (Homo sapiens), Q99487. inhibition, % at 3.39 µM. recombinant PAFAH2, FP-rhodamine activity probe. actives 0.99% (n = 340,000);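 active = inhibition above the mean over all tested compounds plus 3 SD, cut at about 30% in these data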;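 also: inhibitors block probe labeling of enzyme so polarization drops; 0% = enzyme with DMSO and 100% = wells lacking PAFAH2 protein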
pPAFAH FP inh: pPAFAH enzyme inhibitors, primary screen, biochemical, fluorescence polarization, human; Platelet-activating factor acetylhydrolase (Homo sapiens), Q13093; recombinant pPAFAH, FP-rhodamine probe fluorescence polarization; inhibition, % at 3.39 µM; actives 1.5% (n = 330,000);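 active = inhibition above the mean inhibition across the screen plus 3 SD, cut at about 25% in these data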;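 also: inhibitors block binding of the rhodamine activity-based probe so polarization drops; 0% = enzyme with DMSO and 100% = wells lacking pPAFAH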
PAFAH2 FP conf: PAFAH2 enzyme inhibitors, confirmation, biochemical, fluorescence polarization, human. inhibition, % at 3.39 µM. AID 493030, 2011. shares compounds with PAFAH2 inh. recombinant PAFAH2, FP-rhodamine activity probe. actives 65% (n = 2,300);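 active = mean inhibition over three repeats above a set limit taken from the earlier primary screen, cut at about 30% in these data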;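 also: inhibitor blocks binding of rhodamine activity probe so polarization falls; 0% = enzyme with DMSO and 100% = wells lacking PAFAH2 protein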
Starred values were filed as active, the others as inactive; . = not tested or not shown; ! = repeats disagree.

SMILES	HTRA1 inh	DAGLB inh	PAFAH1B2 inh	PAFAH1B3 FP inh	PAFAH2 inh	pPAFAH FP inh	PAFAH2 FP conf
COc1cccc(NC(=O)COC(=O)c2ccco2)c1	-0.9	0.0	-0.5	-1.5	68.4*	7.3	63.1*
O=C(COC(=O)c1cccs1)Nc1ccccc1[N+](=O)[O-]	4.3	-3.9	3.0	-3.3	74.6*	1.7	68.4*
O=C(COC(=O)c1ccco1)Nc1ccc2c(c1)OCCO2	0.7	3.4	-0.3	10.2	50.6*	-0.3	36.9*
Cc1nnc(NC(=O)C2(c3ccccc3)CCOCC2)s1	6.9	1.5	3.0	-2.3	0.3	-1.1	.
COC(=O)CCC(=O)OC1(C)C(=O)C2=CN(Cc3ccc(OC)cc3)C(c3ccc(OC)cc3)=CC2=C(Br)C1=O (stereo not given)	21.1	7.9	10.8	8.6	2.2	13.9	.
COc1ccc(C(=O)N/N=C/c2ccc3cccc(O)c3n2)cc1	6.5	6.7	-0.2	2.1	35.4*	4.3	12.4
CCOc1ccc(C(=O)Nc2nnc(C3=COCCO3)o2)cc1	3.6	2.5	-1.5	2.7	-0.5	-0.6	.
CCOC(=O)c1c(C)oc2cc(Cl)c(O)c(CN(C)C)c12	2.6	-3.0	-0.7	-0.5	-5.2	0.5	.
O=C(COC(=O)c1cccs1)NCc1ccco1	0.4	-0.2	0.2	5.7	45.5*	11.1	28.9
O=C(ON=C1CCN(c2ccc([N+](=O)[O-])cc2)CC1)c1ccccc1	-9.3	-0.2	5.9	7.1	90.0*	9.9	86.4*
CCC(=O)NC(c1ccco1)c1cc(Cl)c2cccnc2c1OC (stereo not given)	-3.4	-2.2	-4.7	5.8	0.0	-0.7	.
COc1cccc(NC(=O)COC(=O)c2sccc2C)c1	-4.8	-2.2	1.9	6.9	82.4*	12.3	81.8*
Cc1cccc(CC(=O)N2CCC(n3nccc3NC(=O)C3CC3)CC2)c1	-1.2	-1.0	-13.4	0.2	-3.5	3.7	.
CC(=O)Nc1cc(C(=O)OCC(=O)c2ccc(Cl)cc2Cl)ccc1C	-1.0	-0.2	12.5	9.0	34.5*	-0.2	20.9
Cn1c(C(=O)OCC(=O)NCc2ccco2)cc2sccc21	-3.6	3.2	-5.4	19.2	45.2*	14.3	22.3
O=Cc1nc(-c2ccccc2Cl)n2ccccc12	4.2	1.9	0.8	4.6	-1.5	3.4	.
O=C(Oc1ccc2ccc(=O)oc2c1)c1ccco1	2.0	2.5	0.3	0.7	-1.5	-0.5	.
O=C(CCCc1ccccn1)c1ccc(-c2ccccc2)cc1	-10.6	-12.9	4.1	3.0	-2.3	.	.
Cc1cccc(C(C)C)c1NC(=O)COC(=O)CN1C(=O)C2CC=CCC2C1=O (stereo not given)	-1.6	-0.5	2.0	3.6	53.5*	4.2	36.6*
CSc1ccc(/C=C/C(=O)OCC(=O)NC2CC2)cc1	0.0	3.3	0.0	0.9	56.7*	2.6	48.0*
Cc1[nH]c(C)c(S(=O)(=O)N2c3ccccc3CC2C)c1C(=O)N1CCCCC1 (stereo not given)	-1.5	-0.7	-1.8	9.4	0.6	2.1	.
CN(C)c1ccc(C(=O)OCC(=O)c2cccs2)cc1	-6.1	-1.7	-1.2	3.3	70.8*	3.4	75.8*
O=C(COC(=O)c1cccs1)NCC1CCCCC1	4.5	-0.8	2.9	4.2	78.9*	4.6	81.6*
Cc1ncsc1CCC(=O)N1CCCC(Nc2ccc(C(C)C)cc2)C1 (stereo not given)	0.5	0.1	3.7	-6.7	2.5	4.7	.
